# Results: PubChem BioAssay (NCATS)
# Inconclusive results are not listed. Where a call stands in place of a potency, no number is given. A number with no mark means an inactive call. Active and inactive are the calls of the source. Calls follow the shape of the dose curve; as a rule, active = well fitted curve in the direction sought with a large enough effect; inconclusive = small, poorly fitted or top-dose-only effect, or another doubt; inactive = no such curve, though single readings can be large; an effect the other way counts as inactive or inconclusive.
# Experiments:
# MCC-13 = assay: qHTS assay to identify novel small-molecules to repurpose for Merkel cell carcinoma treatment (AID 1296009); conditions: MCC and control cell lines, CellTiter-Glo viability, 72 h; series mostly up to 46 µM; also: nearly all actives have a fitted effect of over 60% in size; also: potency is read from the fitted curve at half-maximal effect
# Outline: (§1)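 Cell viability measured by CellTiter-Glo following 72 hr compound treatment at 37 degree celsius, with NPC and MIPE libraries tested in 8- and 11-point concentration series.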
# MCC-26 = assay: as above; conditions: MCC and control cell lines, CellTiter-Glo viability, 72 h; series mostly up to 46 µM
# Outline: as §1
# MKL-1 = assay: as above; conditions: MCC and control cell lines, CellTiter-Glo viability, 72 h; series mostly up to 46 µM
# Outline: as §1
# MKL-2 = assay: as above; conditions: MCC and control cell lines, CellTiter-Glo viability, 72 h; series mostly up to 46 µM
# Outline: as §1
# UISO = assay: as above; conditions: MCC and control cell lines, CellTiter-Glo viability, 72 h; series mostly up to 46 µM
# Outline: as §1
# WaGa = assay: as above; conditions: MCC and control cell lines, CellTiter-Glo viability, 72 h; series mostly up to 46 µM
# Outline: as §1
# C33A = assay: Primary qHTS to identify gynecologic anti-cancer compounds using libraries of approved drugs and bioactive compounds (AID 1345084); conditions: Gynecologic cancer cell panel viability, ATPlite luminescence, 48 h; series mostly up to 57.5 µM; also: nearly all actives have a fitted effect of over 55% in size
# Outline: (§2)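 Cell viability after 48 h drug treatment, ATPlite luminescence readout; five doses.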
# CASKI = assay: as above; conditions: Gynecologic cancer cell panel viability, ATPlite luminescence, 48 h; series mostly up to 57.5 µM
# Outline: as §2
# Es-2 = assay: as above; conditions: Gynecologic cancer cell panel viability, ATPlite luminescence, 48 h; series mostly up to 57.5 µM
# Outline: as §2
# HeLa = assay: as above; conditions: Gynecologic cancer cell panel viability, ATPlite luminescence, 48 h; series mostly up to 57.5 µM
# Outline: as §2
# Hek293T = assay: as above; conditions: Gynecologic cancer cell panel viability, ATPlite luminescence, 48 h, control line for the selectivity index; series mostly up to 57.5 µM
# Outline: as §2
# JEG-3 = assay: as above; conditions: Gynecologic cancer cell panel viability, ATPlite luminescence, 48 h; series mostly up to 57.5 µM
# Outline: as §2
# OV90 = assay: as above; conditions: Gynecologic cancer cell panel viability, ATPlite luminescence, 48 h; series mostly up to 57.5 µM
# Outline: as §2
# PA-1 = assay: as above; conditions: Gynecologic cancer cell panel viability, ATPlite luminescence, 48 h; series mostly up to 57.5 µM
# Outline: as §2
# SKOV3 = assay: as above; conditions: Gynecologic cancer cell panel viability, ATPlite luminescence, 48 h; series mostly up to 57.5 µM
# Outline: as §2
# Tov-21-G = assay: as above; conditions: Gynecologic cancer cell panel viability, ATPlite luminescence, 48 h; series mostly up to 57.5 µM
# Outline: as §2
# Tov112D = assay: as above; conditions: Gynecologic cancer cell panel viability, ATPlite luminescence, 48 h; series mostly up to 57.5 µM
# Outline: as §2
# NIH3T3 = assay: qHTS assay to identify novel small-molecules to repurpose for Merkel cell carcinoma treatment (AID 1296009); conditions: MCC and control cell lines, CellTiter-Glo viability, 72 h; at 44.8 µM (top of the series) unless noted; also: nearly all actives have a fitted effect of over 60% in size; also: potency is read from the fitted curve at half-maximal effect
# Outline: as §1
# CAOV3 = assay: Primary qHTS to identify gynecologic anti-cancer compounds using libraries of approved drugs and bioactive compounds (AID 1345084); conditions: Gynecologic cancer cell panel viability, ATPlite luminescence, 48 h; series mostly up to 57.5 µM; also: nearly all actives have a fitted effect of over 55% in size
# Outline: as §2
structure (smiles),measurement,setting,value
CN(C)CCOC(C)(c1ccccc1)c1ccccn1 (stereo not drawn),Potency,MCC-13,inactive
same,Potency,MCC-26,inactive
same,Potency,MKL-1,inactive
same,Potency,MKL-2,inactive
same,Potency,UISO,inactive
same,Potency,WaGa,inactive
same,Potency,C33A,inactive
same,Potency,CASKI,inactive
same,Potency,Es-2,inactive
same,Potency,HeLa,inactive
same,Potency,Hek293T,inactive
same,Potency,JEG-3,inactive
same,Potency,OV90,inactive
same,Potency,PA-1,inactive
same,Potency,SKOV3,inactive
same,Potency,Tov-21-G,inactive
same,Potency,Tov112D,inactive
NC(N)=NCCC[C@H](N)C(=O)O,"activity change, negative = cytotoxicity",MCC-13,10.7% [at 4.84 µM]
same,"activity change, negative = cytotoxicity",MCC-26,1.83% [at 4.84 µM]
same,"activity change, negative = cytotoxicity",MKL-1,12.8% [at 4.84 µM]
same,"activity change, negative = cytotoxicity",MKL-2,13.9% [at 4.84 µM]
same,outcome,NIH3T3,inactive [at 4.96 µM]
same,"activity change, negative = cytotoxicity",UISO,9.23% [at 4.84 µM]
same,"activity change, negative = cytotoxicity",WaGa,4.2% [at 4.84 µM]
same,"activity change, negative = cytotoxicity",C33A,-3.38% [at 6.55 µM]
same,"activity change, negative = cytotoxicity",CAOV3,24.7% [at 6.55 µM]
same,"activity change, negative = cytotoxicity",CASKI,1.66% [at 6.55 µM]
same,"activity change, negative = cytotoxicity",Es-2,2.88% [at 6.55 µM]
same,"activity change, negative = cytotoxicity",HeLa,8.2% [at 6.55 µM]
same,"activity change, negative = cytotoxicity",Hek293T,14.9% [at 6.55 µM]
same,"activity change, negative = cytotoxicity",JEG-3,7.79% [at 6.55 µM]
same,"activity change, negative = cytotoxicity",OV90,6.81% [at 6.55 µM]
same,"activity change, negative = cytotoxicity",PA-1,23.1% [at 6.55 µM]
same,"activity change, negative = cytotoxicity",SKOV3,0% [at 6.55 µM]
same,"activity change, negative = cytotoxicity",Tov-21-G,-4.36% [at 6.55 µM]
same,"activity change, negative = cytotoxicity",Tov112D,4.12% [at 6.55 µM]
C[C@@H]1CN(c2c(F)c(F)c3c(=O)c(C(=O)O)cn(C4CC4)c3c2F)C[C@H](C)N1,Potency,MCC-13,inactive
same,Potency,MCC-26,inactive
same,Potency,MKL-1,inactive
same,Potency,MKL-2,inactive
same,Potency,UISO,inactive
same,Potency,WaGa,inactive
same,Potency,C33A,inactive
same,Potency,CASKI,inactive
same,Potency,Es-2,inactive
same,Potency,HeLa,inactive
same,Potency,Hek293T,inactive
same,Potency,JEG-3,inactive
same,Potency,OV90,inactive
same,Potency,PA-1,inactive
same,Potency,SKOV3,inactive
same,Potency,Tov-21-G,inactive
same,Potency,Tov112D,inactive
CCCn1cnc2c1c(=O)n(CCCCC(C)=O)c(=O)n2C,Potency,MCC-13,inactive
same,Potency,MCC-26,inactive
same,Potency,MKL-1,inactive
same,Potency,MKL-2,inactive
same,Potency,UISO,inactive
same,Potency,WaGa,inactive
same,Potency,C33A,inactive
same,Potency,CAOV3,inactive
same,Potency,CASKI,inactive
same,Potency,Es-2,inactive
same,Potency,HeLa,inactive
same,Potency,Hek293T,inactive
same,Potency,JEG-3,inactive
same,Potency,OV90,inactive
same,Potency,PA-1,inactive
same,Potency,SKOV3,inactive
same,Potency,Tov-21-G,inactive
same,Potency,Tov112D,inactive
CN(C)CC[C@@H](c1ccc(Cl)cc1)c1ccccn1,Potency,MCC-13,inactive
same,Potency,MCC-26,inactive
same,Potency,MKL-1,inactive
same,Potency,MKL-2,inactive
same,outcome,NIH3T3,inactive
same,Potency,UISO,inactive
same,Potency,WaGa,inactive
same,Potency,C33A,inactive
same,Potency,CAOV3,inactive
same,Potency,CASKI,inactive
same,Potency,Es-2,inactive
same,Potency,HeLa,inactive
same,Potency,Hek293T,inactive
same,Potency,JEG-3,inactive
same,Potency,OV90,inactive
same,Potency,PA-1,inactive
same,Potency,SKOV3,inactive
same,Potency,Tov-21-G,inactive
same,Potency,Tov112D,inactive
CCCCc1ncc(/C=C(\Cc2cccs2)C(=O)O)n1Cc1ccc(C(=O)O)cc1,Potency,MCC-13,inactive
same,Potency,MCC-26,inactive
same,Potency,MKL-1,inactive
same,Potency,MKL-2,inactive
same,Potency,UISO,inactive
same,Potency,WaGa,inactive
same,Potency,C33A,inactive
same,Potency,CAOV3,inactive
same,Potency,CASKI,inactive
same,Potency,Es-2,inactive
same,Potency,HeLa,inactive
same,Potency,Hek293T,inactive
same,Potency,JEG-3,inactive
same,Potency,OV90,inactive
same,Potency,PA-1,inactive
same,Potency,SKOV3,inactive
same,Potency,Tov-21-G,inactive
same,Potency,Tov112D,inactive
COc1ccc(S(=O)(=O)Nc2nnc(CC(C)C)s2)cc1,Potency,MCC-13,inactive
same,Potency,MCC-26,inactive
same,Potency,MKL-1,inactive
same,Potency,MKL-2,inactive
same,Potency,UISO,inactive
same,Potency,WaGa,inactive
same,Potency,C33A,inactive
same,Potency,CASKI,inactive
same,Potency,Es-2,inactive
same,Potency,HeLa,inactive
same,Potency,Hek293T,inactive
same,Potency,JEG-3,inactive
same,Potency,OV90,inactive
same,Potency,PA-1,inactive
same,Potency,Tov-21-G,inactive
same,Potency,Tov112D,inactive
CCCCN1CCCC[C@H]1C(=O)Nc1c(C)cccc1C,Potency,MCC-13,inactive
same,Potency,MCC-26,inactive
same,Potency,MKL-1,inactive
same,Potency,MKL-2,inactive
same,Potency,UISO,inactive
same,Potency,WaGa,inactive
same,Potency,C33A,inactive
same,Potency,CASKI,inactive
same,Potency,Es-2,inactive
same,Potency,HeLa,inactive
same,Potency,Hek293T,inactive
same,Potency,JEG-3,inactive
same,Potency,OV90,inactive
same,Potency,PA-1,inactive
same,Potency,SKOV3,inactive
same,Potency,Tov-21-G,inactive
same,Potency,Tov112D,inactive
Cc1cccc(Nc2cc(Cl)nc(SCC(=O)O)n2)c1C,Potency,MCC-13,inactive
same,Potency,MCC-26,inactive
same,Potency,MKL-1,inactive
same,Potency,MKL-2,inactive
same,Potency,UISO,inactive
same,Potency,WaGa,inactive
same,Potency,C33A,inactive
same,Potency,CAOV3,inactive
same,Potency,CASKI,inactive
same,Potency,Es-2,inactive
same,Potency,HeLa,inactive
same,Potency,Hek293T,inactive
same,Potency,JEG-3,inactive
same,Potency,OV90,inactive
same,Potency,PA-1,inactive
same,Potency,SKOV3,inactive
same,Potency,Tov-21-G,inactive
same,Potency,Tov112D,inactive
Cc1cc2nc3c(=O)[nH]c(=O)nc-3n(C[C@H](O)[C@H](O)[C@H](O)CO)c2cc1C,Potency,MCC-13,inactive
same,Potency,MCC-26,inactive
same,Potency,MKL-1,inactive
same,Potency,MKL-2,inactive
same,Potency,UISO,inactive
same,Potency,WaGa,inactive
same,Potency,C33A,inactive
same,Potency,CASKI,inactive
same,Potency,Es-2,inactive
same,Potency,HeLa,inactive
same,Potency,Hek293T,inactive
same,Potency,JEG-3,inactive
same,Potency,OV90,inactive
same,Potency,PA-1,inactive
same,Potency,SKOV3,inactive
same,Potency,Tov-21-G,inactive
same,Potency,Tov112D,inactive
Cc1cc(C(C#N)c2ccc(Cl)cc2)c(Cl)cc1NC(=O)c1cc(I)cc(I)c1O (stereo not drawn),Potency,MCC-13,inactive
same,Potency,MCC-26,inactive
same,Potency,MKL-1,inactive
same,Potency,MKL-2,inactive
same,outcome,NIH3T3,inactive
same,Potency,WaGa,10.6 µM (active)
same,Potency,C33A,inactive
same,Potency,CAOV3,inactive
same,Potency,CASKI,inactive
same,Potency,Es-2,inactive
same,Potency,HeLa,inactive
same,Potency,Hek293T,inactive
same,Potency,JEG-3,inactive
same,Potency,OV90,inactive
same,Potency,PA-1,inactive
same,Potency,SKOV3,inactive
same,Potency,Tov-21-G,inactive
same,Potency,Tov112D,inactive
CC1(C)Oc2ccc(C#N)cc2[C@@H](N2CCCC2=O)[C@@H]1O,Potency,MCC-13,inactive
same,Potency,MCC-26,inactive
same,Potency,MKL-1,inactive
same,Potency,MKL-2,inactive
same,Potency,UISO,inactive
same,Potency,WaGa,inactive
same,Potency,C33A,inactive
same,Potency,CASKI,inactive
same,Potency,Es-2,inactive
same,Potency,HeLa,inactive
same,Potency,Hek293T,inactive
same,Potency,JEG-3,inactive
same,Potency,OV90,inactive
same,Potency,PA-1,inactive
same,Potency,SKOV3,inactive
same,Potency,Tov-21-G,inactive
same,Potency,Tov112D,inactive
Nc1ccc(S(=O)(=O)Nc2nccs2)cc1,Potency,MCC-13,inactive
same,Potency,MCC-26,inactive
same,Potency,MKL-1,inactive
same,Potency,MKL-2,inactive
same,Potency,UISO,inactive
same,Potency,WaGa,inactive
same,Potency,C33A,inactive
same,Potency,CAOV3,inactive
same,Potency,CASKI,inactive
same,Potency,Es-2,inactive
same,Potency,HeLa,inactive
same,Potency,Hek293T,inactive
same,Potency,JEG-3,inactive
same,Potency,OV90,inactive
same,Potency,PA-1,inactive
same,Potency,Tov-21-G,inactive
same,Potency,Tov112D,inactive
